Sfp PPTase inh: Sfp phosphopantetheinyl transferase inhibition | Biochemical Sfp PPTase activity, qHTS | Potency, µM, for inactives: largest response in the series, negative = inhibition, hits mostly inhibitors | 310,000 compounds, 3.5% hits | AID 1490;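 further: the enzyme is Sfp with the accession as filed and its product quenches rhodamine fluorescence; 0% = enzyme reaction without inhibitor and -100% = no enzyme wells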
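Sfp 15 nM + cpd, 15 min RT; start w/ rhodamine-CoA 5 uM, BHQ-2-YbbR 12.5 uM (final); 50 mM Hepes pH 7.6, 10 mM MgCl2, 0.01% NP-40, 0.01% BSA; read 525/598 nm at 0 and 30 min.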
HP1b chromo inh: blocks HP1-beta chromodomain binding to methylated histone tails. AlphaScreen HP1-beta / biotin-H3K9me3 peptide binding. 390,000 compounds, 0.56% hits. Potency, µM (doses to about 114 µM), for inactives: at the highest dose activity change, negative = inhibition, most hits filed as inhibitors; further: nearly all actives have a fitted effect of over 70% in size
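AlphaScreen: HP1-beta (50 nM) preformed 30 min with biotin-H3(1-18)K9me3 peptide (50 nM) in PBS pH 7.4, 0.01% Tween-20. Compound added for 30 min at RT, then streptavidin donor/nickel chelate acceptor beads (10 ug/mL) for 30 min.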
G9a inh: G9a (human) methyltransferase inhibition; G9a H3K9 monomethylation, AlphaScreen, 2 h; Potency, µM (series often up to 102 µM), inactives show top-dose activity, negative = inhibition, hits mostly inhibitors; 350,000 compounds, 8.8% hits; further: on the % scale 0 is the no-effect control and ±100 the full control effect; nearly all actives have a fitted effect of over 75% in size
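Step 1: enzyme (final 20 nM) with compound, 15 min RT. Step 2: substrate peptide 500 nM and SAM 20 uM, 2 h RT. Step 3: anti-H3K9me1 antibody and AlphaScreen beads, 10 min, then plate read.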
BAZ2B block: inhibitors of human BAZ2B bromodomain | Potency, µM (highest dose often 114 µM), for the others: at the highest dose activity change, negative = inhibition, most hits filed as inhibitors | Q9UIF8 | 360,000 compounds, 4.4% hits | AlphaScreen BAZ2B-H3K14Ac peptide displacement | AID 504333; further: on the % scale 0 is the no-effect control and ±100 the full control effect; nearly all actives have a fitted effect of over 60% in size
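AlphaScreen luminescence quantifies BAZ2B engagement of H3K14Ac peptide; the protein and biotinylated peptide are both at 50 nM final, buffer PBS pH 7.4 with 0.01% Tween-20, all steps at room temperature.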
PLK1 PBD block: PLK1 (human) polo-box domain binding inhibition | P53350 | Plk1 PBD binding of FITC phosphopeptide, fluorescence polarization | Potency, µM, inactives show max response, negative = inhibition, hits mostly inhibitors | 360,000 compounds, 2.8% hits; further: series mostly up to about 57 µM; on the % scale 0 is the no-effect control and ±100 the full control effect; nearly all actives have a fitted effect of over 65% in size
Target sequence (P53350 whole entry, looked up, the tested form may be a part): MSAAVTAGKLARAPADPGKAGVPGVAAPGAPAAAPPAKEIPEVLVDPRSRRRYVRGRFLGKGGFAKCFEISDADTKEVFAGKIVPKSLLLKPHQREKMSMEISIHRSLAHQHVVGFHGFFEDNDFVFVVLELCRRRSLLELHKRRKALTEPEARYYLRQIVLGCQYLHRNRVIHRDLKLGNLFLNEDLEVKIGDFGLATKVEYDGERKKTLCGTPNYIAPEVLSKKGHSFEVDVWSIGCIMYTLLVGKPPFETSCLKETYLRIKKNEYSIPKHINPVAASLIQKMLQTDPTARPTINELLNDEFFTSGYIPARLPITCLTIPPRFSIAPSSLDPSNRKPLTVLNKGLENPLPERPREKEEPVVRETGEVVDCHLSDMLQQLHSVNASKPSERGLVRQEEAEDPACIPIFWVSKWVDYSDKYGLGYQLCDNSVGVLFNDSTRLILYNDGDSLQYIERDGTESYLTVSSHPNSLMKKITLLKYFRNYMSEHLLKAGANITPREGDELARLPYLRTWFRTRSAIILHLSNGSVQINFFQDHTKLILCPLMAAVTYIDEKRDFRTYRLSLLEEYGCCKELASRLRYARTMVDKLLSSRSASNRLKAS
JMJD2A Tudor inh: blocks the human JMJD2A Tudor domain; O75164; AID 504339; AlphaScreen JMJD2A-Tudor / H3K4me3 peptide binding; Potency, µM (top dose mostly 114 µM), without a hit: at the top dose activity change, negative = inhibition, actives largely listed as inhibitors; 390,000 compounds, 4.4% hits; further: on the % scale 0 is the no-effect control and ±100 the full control effect; nearly all actives have a fitted effect of over 50% in size
An asterisk follows results filed as active; ? = inconclusive; / = no result given; [ ] = remark or other dose. Rows were chosen to be rich in hits. Some 12% of all compounds tested hit in one or more screens of this group. The call rests on the fitted dose curve; in most records, active means well fitted curve in the direction sought with a large enough effect; inconclusive means small, poorly fitted or top-dose-only effect, or another doubt; inactive means no such curve, though single readings can be large; an effect the other way counts as inactive or inconclusive. Potency means the concentration at half of the fitted maximal effect.

SMILES | Sfp PPTase inh | HP1b chromo inh | G9a inh | BAZ2B block | PLK1 PBD block | JMJD2A Tudor inh
CCC(/C=C/C(C)C1CCC2C3CCC4=CC(=O)CC[C@@]4(C)C3CC[C@@]12C)C(C)C (stereo not given in full) | 5% | / | / | / | / | /
O=C(Nc1ccccc1Cl)c1ccccc1Oc1ccc(C(F)(F)F)cc1[N+](=O)[O-] | 15% | ? | 25%[0.501 µM] | ? | -8% | 50µM*
CC(=O)Nc1ccc(NC(=O)CCc2ccc(C)o2)cc1 | 7% | 21% | 19% | -19% | 0% | -7%
CC(C)Cc1ccc(CN2CCCC(NC(=O)CCN3CCCCC3=O)C2)cc1 (stereo not given) | 6% | 39% | -9% | -5% | 7% | -11%
N#Cc1c(/N=C/c2ccc(Br)s2)sc2c1CCC2 | 5% | -23% | ? | -31% | ? | -20%[57.1 µM]
Cc1ccc(C)c(N2CCN(C(=O)CSc3ccsc3[N+](=O)[O-])CC2)c1 | 3% | -16% | 32µM* | ? | -22% | ?
O=C(NCCc1ccc(Cl)cc1)c1nc(-c2cccc(F)c2)n2c1CCCCC2 | / | -23% | 25µM* | 11µM* | / | 22µM*
COc1ccc(Oc2coc3cc(OC(=O)c4cccs4)ccc3c2=O)cc1 | 0% | 50% | 19%[0.0925 µM] | 0% | 0% | 1%
Cn1ncc2c(N3CCN(c4ccc(F)cc4)CC3)ncnc21 | / | -6% | 4%[59 µM] | 79µM* | / | -26%
Cc1ccc(S(=O)(=O)c2nc(-c3ccccc3Cl)oc2N2CCCCCC2)cc1 | / | ? | 7.1µM* | ? | / | -33%
COc1ccc(Br)cc1S(=O)(=O)N1CCN(S(=O)(=O)c2ccc3c(c2)OCCO3)CC1 | / | / | / | / | / | -17%
Cc1nc(-c2ccc(S(=O)(=O)NCc3ccc(N(C)C)cc3)cc2)co1 | / | -8%[57 µM] | ? | 40µM* | / | 50µM*
CCOc1ccc2nc(COC(=O)c3cccc([N+](=O)[O-])c3)c(C(C)=O)[n+]([O-])c2c1 | 16% | 7% | 22%[12.7 µM] | -14% | -7% | -12%
Cc1ccccc1C(=O)Nc1nnc(SCc2cc(=O)c3c(C)ccc(C)c3[nH]2)s1 | / | 20%[57 µM] | 8%[59 µM] | 56µM* | / | -31%
COc1ccc(-c2noc(-c3cc(C(C)C)[nH]n3)n2)cc1 | / | 10% | 3%[59 µM] | 0% | / | -19%
CCOc1ccc(CC(=O)C2C(=O)CCCC2=O)cc1OCC | ? | 45% | 11µM* | ? | -16% | 25µM*
C[C@H](NC(=O)C1CC(=O)N(c2ccc3c(c2)OCO3)C1)C(=O)NC1CCCC1 (stereo not given in full) | 17% | 3% | 10% | -14%[57.1 µM] | 27µM* | ?
CCc1ccc([C@@H]2C[C@H]3CN(Cc4ccccc4OC)C(=O)[C@]34CCCN24)cc1 | 9% | 22% | ? | -16% | -2% | -21%
C=CC(=O)Nc1cccc(Oc2ccnc3[nH]ccc23)c1 | / | ? | / | / | -10% | 79µM*
CC1(C)Cc2ccccc2C(=O)N1 | 11% | 38% | 6%[59 µM] | 8% | -4% | -4%
COc1ccc(-c2nsc(SCC(=O)NCc3ccc4c(c3)OCO4)n2)cc1 | -8% | 50% | 25µM* | -4% | -2% | 4%
COc1ccc(CN2CCC(C(=O)NC(C)c3cccc4ccccc34)CC2)cc1 (stereo not given) | / | / | / | / | -15% | /
O=[N+]([O-])c1ccc([N+](=O)[O-])c(Nc2ccc(N3CCOCC3)cc2)c1 | 11% | ? | -35%[12.7 µM] | 18µM* | 5% | 18µM*
CC1(O)/C=C\C=C(\CO)C2CC(C)(C)C2(O)CC1 (stereo not given) | -1% | / | / | / | / | /
Cc1ccccc1OCCCCN1CCCCC1 | 15% | 43% | 6%[59 µM] | -3% | -7% | -7%
COc1ccc(NC(=O)c2ccco2)c([N+](=O)[O-])c1 | 3% | -12% | ? | -39% | 3% | -25%
Cc1ccc(Cl)cc1NC(=O)C[n+]1ccc(Cc2ccc([N+](=O)[O-])cc2)cc1 | 45µM* | 21% | 25µM* | -4% | 2% | ?
CCOC(=O)C1CCN(c2nc(N)c3c(N)nc(SCC(=O)O)cc3c2C#N)CC1 | 6.3µM* | 18µM* | 8.9µM* | 40µM* | 11µM* | -15%[11.4 µM]
COc1ccc(-c2c(NC(=O)c3ccco3)oc3c(C)cccc3c2=O)cc1OC | 9% | 46% | 8% | -25% | -7% | -13%
